# Inconclusive results are not listed. Some compounds were tested as several samples or in several runs, with calls that do not always agree. Activity calls are given as the source filed them. Rule for the calls: active = hit-call score of the fitted dose curve at least 0.9, where 1 is the maximum; inconclusive = response in the unintended direction; inactive = score below 0.9.
# Biological target: Nuclear receptor subfamily 4 group A member 2 (Homo sapiens) (UniProt P43354)
# Assay: ATG_NURR1_TRANS: Attagene TRANS-FACTORIAL HepG2 Assay for human Nuclear Receptor Related Protein 1 (NURR1) (AID 2282985)
# Settings: HepG2 Attagene TRANS reporter, mRNA readout
# Description: ATG_TRANS is a cell-based, multiplexed-readout assay that uses HepG2, a human liver cell line, with measurements taken at 24 hours after chemical dosing in a 24-well plate.ATG_NURR1_TRANS is one of 30 assay component(s) measured or calculated from the ATG_TRANS assay. It is designed to make measurements of mRNA induction, a form of inducible reporter, as detected with fluorescence intensity signals by Reverse transcription polymerase chain reaction (RT-PCR) and Capillary electrophoresis technology.Data from the assay component ATG_NURR1_TRANS was analyzed into 1 assay endpoint. This assay endpoint, ATG_NURR1_TRANS, was analyzed in the positive analysis fitting direction relative to DMSO as the negative control and baseline of activity. Using a type of inducible reporter, measures of mRNA for gain-of-signal activity can be used to understand the reporter gene at the transcription factor-level as they relate to the gene NR4A2. Furthermore, this assay endpoint can be referred to as a primary readout, because this assay has produced multiple assay endpoints where this one serves a reporter gene function. To generalize the intended target to other relatable targets, this assay endpoint is annotated to the nuclear receptor intended target family, where the subfamily is orphan.
# Human liver HepG2 cells are transiently transfected with multiple reporter transcription units (MRTUs) in 6-well plates using FuGene 6 reagent (Roche; 3 ml FuGene/1 mg DNA). The MRTU constructs are regulated by a cis-regulating element (promoter). […] A major difference between the CIS and TRANS system is that in CIS activities of endogenous TFs are measured, whereas the TRANS assay evaluates changes in activities of exogenous, chimeric NR-Gal4 proteins. […] At the end of 24 hour incubation, total RNA was isolated using TriZol reagent (Invitrogen). The isolated RNA is then reverse-transcribed using oligo(dT) primer and Mo-MLV reverse transcriptase (Invitrogen) with DNAse I (Ambion) treatment for 30 min. The one-tenth of the produced cDNA was amplified by PCR using Taq DNA polymerase (Invitrogen) and two reporter sequence-specific primers. The PCR products were fluorescently labeled by primer extension with 6-arboxyfluorescein (6-FAM) 5'-labeled reporter sequence-specific primer (2 min at 95 C, 20 s at 68 C and 10 min at 72 C) and these products were digested with 5U of HpaI (New England Biolabs) for 2h at 37 C. The fragments were purified using Qiaquick PCR columns (Qiagen), analyzed on an ABI 3130xL genetic analyzer (Applied Biosystems) with peak positions identified by using a set of X-rhodamine (ROX)-labeled MapMarker1000 molecular weight standards (BioVentures). The raw capillary electrophoresis data was processed using Attagraph software (Attagene).
# Nuclear receptor subfamily 4 group A member 2 (Homo sapiens), sequence (P43354 whole entry, looked up): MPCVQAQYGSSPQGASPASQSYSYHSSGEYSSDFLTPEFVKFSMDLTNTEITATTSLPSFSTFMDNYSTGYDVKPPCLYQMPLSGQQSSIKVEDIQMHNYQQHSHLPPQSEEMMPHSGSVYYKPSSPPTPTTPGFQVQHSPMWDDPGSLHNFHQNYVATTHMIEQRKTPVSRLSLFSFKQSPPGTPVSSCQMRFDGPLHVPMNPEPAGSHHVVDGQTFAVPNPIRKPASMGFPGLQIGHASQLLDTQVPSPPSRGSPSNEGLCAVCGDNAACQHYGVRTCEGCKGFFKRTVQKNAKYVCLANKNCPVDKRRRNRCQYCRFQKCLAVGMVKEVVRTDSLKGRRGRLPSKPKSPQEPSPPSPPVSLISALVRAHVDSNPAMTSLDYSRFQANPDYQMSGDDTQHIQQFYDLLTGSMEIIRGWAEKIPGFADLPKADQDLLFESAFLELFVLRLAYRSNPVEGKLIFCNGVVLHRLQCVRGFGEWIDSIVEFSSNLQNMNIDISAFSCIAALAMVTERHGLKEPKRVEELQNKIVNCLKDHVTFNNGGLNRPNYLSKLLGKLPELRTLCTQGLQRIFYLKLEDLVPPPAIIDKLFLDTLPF
SMILES,outcome,AC50
O=Cc1cccc(Oc2ccccc2)c1,inactive,
COP(=S)(OC)Oc1c(Cl)cc(C)cc1Cl,inactive,
O=C(O)C(F)(F)C(F)(F)C(F)(F)C(F)(F)C(F)(F)C(F)(F)C(F)(F)C(F)(F)C(F)(F)C(F)(F)F,inactive,
N#CN=C(N)N,inactive,
CCC[CH2][Sn]([CH2]CCC)([CH2]CCC)[O]C(=O)c1ccccc1,,0.0161 µM (active)
Fc1ccc(C2(Cn3cncn3)OC2c2ccccc2Cl)cc1 (stereo not given),inactive,
Nc1ccc(N=Nc2ccc(-c3ccc(N=Nc4c(S(=O)(=O)O)cc5cc(S(=O)(=O)O)c(N=Nc6ccccc6)c(O)c5c4N)cc3)cc2)c(N)c1,inactive,
ClCc1cccnc1,inactive,
Nc1ncc([N+](=O)[O-])s1,inactive,
COc1cc(-c2ccc(N)c(OC)c2)ccc1N,inactive,
COc1ccc(C=O)cc1OC,inactive,
N#Cc1ccccn1,inactive,
CCNc1nc(NC(C)(C)C)nc(SC)n1,inactive,
C[C@H]1O[C@@H](O[C@H]2[C@@H](O)C[C@H](O[C@H]3[C@@H](O)C[C@H](O[C@H]4CC[C@@]5(C)[C@H](CC[C@@H]6[C@@H]5CC[C@]5(C)[C@@H](C7=CC(=O)OC7)CC[C@]65O)C4)O[C@@H]3C)O[C@@H]2C)C[C@H](O)[C@@H]1O,inactive,
CC1(C)Cc2cccc(O)c2O1,inactive,
c1ccc(N=NNc2ccccc2)cc1,,39.7 µM (active)
CC(C)(C)CC(C)(C)c1ccc(O)cc1,inactive,
CCOP(OCC)OCC,inactive,
CC1(C)CCC(Cc2ccc(Cl)cc2)C1(O)Cn1cncn1 (stereo not given),inactive,
COC(=O)Cc1ccccc1,inactive,

SMILES,outcome,AC50
C=C(C)C(=O)[O][Sn]([CH2]CCC)([CH2]CCC)[CH2]CCC,,0.00168 µM (active)
O=C1C2(Cl)C3(Cl)C4(Cl)C(Cl)(Cl)C5(Cl)C3(Cl)C1(Cl)C5(Cl)C24Cl (stereo not given),inactive,18.9 µM (active)
CCOP(=S)(OCC)SCSP(=S)(OCC)OCC,inactive,
COC(=O)c1sccc1S(=O)(=O)NC(=O)Nc1nc(C)nc(OC)n1,inactive,
O=C(CCl)CCl,inactive,
CCCCCCCCSC(=O)Oc1cc(Cl)nnc1-c1ccccc1,inactive,
NC(=O)O,inactive,
CC(=[OH+])/C=C(/C)[O-].CC(=[OH+])/C=C(/C)[O-].CC(=[OH+])/C=C(/C)[O-].[Fe],inactive,
O=C(OC1CCCCC1)c1ccccc1C(=O)OC1CCCCC1,inactive,
ClC1(Cl)C2(Cl)C3(Cl)C4(Cl)C(Cl)(Cl)C5(Cl)C3(Cl)C1(Cl)C5(Cl)C24Cl (stereo not given),inactive,
CC(C)c1cccc(C(C)C)c1O,inactive,
O=C(O)C(Cl)(Cl)Cl,inactive,
COS(=O)(=O)c1ccc(C)cc1,inactive,
C[C@H]1CCCC(=O)CCC/C=C/c2cc(O)cc(O)c2C(=O)O1,inactive,
Clc1ccc(COC(Cn2ccnc2)c2ccc(Cl)cc2Cl)cc1 (stereo not given),inactive,
Cc1cc(Cl)ccc1O[C@H](C)C(=O)O,inactive,
COP(=S)(OC)Oc1cc(Cl)c(Cl)cc1Cl,inactive,
COc1ccc(OC)c(C=O)c1,inactive,
CC(C#N)CCC#N (stereo not given),inactive,

# Reference: PubChem BioAssay (EPA / NIEHS)
